Measured values: PubChem BioAssay (NCATS)
Inconclusive results are not listed. Where a call stands in place of a potency, no number is given. Activity calls are given as the source filed them. The call rests on the fitted dose curve; in most records, active means well fitted curve in the direction sought with a large enough effect; inconclusive means small, poorly fitted or top-dose-only effect, or another doubt; inactive means no such curve, though single readings can be large; an effect the other way counts as inactive or inconclusive. Numbered stars: 1 amine (or outer) side, 2 acyl side, 3 side chain; on linkers, the order of the positions; unused ones are H or OH. Bridge positions count the residues as written; N and C are the ends. Square brackets hold non-standard residues; d marks the D form. Peptide text beside a SMILES is read from it. ξ: configuration not given here. X1 = CCCCCCCCCC(=O)[C@H](C(=O)[*:2])[C@@H]1CNC(=O)[C@@H](N[*:1])CS1; Phe(3R-OH) = O=C([C@@H](N[*:1])[C@H](O[*:3])c1ccccc1)[*:2]; NMeTrp(4-OMe) = CN[C@@H](Cc1c[nH]c2cccc(OC)c12)C(=O)O; ξThr(3R)(O-yl) = C[C@@H](O[*:3])C(N[*:1])C(=O)[*:2]; NMeThr(3ξ) = CN[C@H](C(=O)O)C(C)O; NMeL = CN[C@@H](CC(C)C)C(=O)O; NMeV = CN[C@H](C(=O)O)C(C)C; ξIle = CC[C@H](C)C(N)C(=O)O; ξV = CC(C)C(N)C(=O)O

Tests used:
[1] = OV-SAHO Cancer Cell Toxicity qHTS against the NCATS CANVASS Library (AID 1347348); further: nearly all actives have a fitted effect of over 55% in size; further: potency means the concentration at half of the fitted maximal effect
Summary of the method: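 Bortezomib titration and single-dose wells served as plate controls. Test compounds, 11 points, acted on 1000 cells/well for 72 h at 37 degrees C; CellTiter-Glo luminescence quantified remaining viable cells.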

[2] = qHTS for activators of Nrf2/ARE signaling pathway screened against the NCATS CANVASS Library (AID 1347391); further: nearly all actives have a fitted effect of over 60% in size; further: potency means the concentration at half of the fitted maximal effect
Summary of the method: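 Beta-lactamase reporter signal, read as 460 and 530 nm emission under 405 nm excitation after 2 h CCF4 loading, reflected ARE activation in HepG2 cells treated 16 h with an 11-point series.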

[3] = qHTS for activators of dead-cell proteases activity screened against the NCATS CANVASS Library (AID 1347392);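 further: luminescence from protease leaking out of membrane-damaged cells cleaving impermeant substrate; rising signal means more cytotoxicity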
Summary of the method: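 HepG2, 2000 cells/well, 18 h attach; cpd 11-pt, 5 h 37C 5% CO2; CytoTox-Glo (AAF-aminoluciferin) 15 min RT; luminescence read.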

[4] = qHTS for inhibitors of Wild type Zika virus screened against the NCATS CANVASS Library (AID 1347396); further: potency means the concentration at half of the fitted maximal effect
Summary of the method: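 Vero 766 cells, 1000/well, o/n attach; cpds pin-transferred (11-pt qHTS); WT Zika added; 72 h, 37C, 5% CO2; CellTiter Glo lumi. Uninfected + vehicle = 100% inhibition.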

[5] = HPAF-II 24hr Apoptosis Induction qHTS against the NCATS CANVASS Library (AID 1347356)
Summary of the method: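 Cells seeded at 500 per well, then compounds pin-transferred in an 11-point concentration series. After 24 hours at 37 degrees C, Caspase-Glo 3/7 was added and luminescence measured following 15 min at room temperature.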

[6] = HPAF-II 18hr Apoptosis Induction qHTS against the NCATS CANVASS Library (AID 1347360)
Summary of the method: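 Apoptosis was scored as caspase-3/7 activity in HPAF-II pancreatic cancer cells treated 18 hours with an 11-point concentration series.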

[7] = qHTS for Antimalaria activity screened against the NCATS CANVASS Library (AID 1347380); further: nearly all actives have a fitted effect of over 40% in size; further: potency means the concentration at half of the fitted maximal effect
Summary of the method: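 Compounds are titrated over 11 concentrations onto Dd2 parasite cultures (0.3% parasitemia, 2.5% hematocrit). Growth over 72 h at 37C in low oxygen is measured as SYBR Green DNA fluorescence after lysis.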

[8] = qHTS for ATAD5 Agonist screened against the NCATS CANVASS Library (AID 1347367);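 further: luciferase reporter driven by ATAD5 which rises upon DNA damage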; further: potency means the concentration at half of the fitted maximal effect
Summary of the method: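 Step one plated reporter cells and let them acclimate 5hr. Step two pinned compounds with MMS as positive and 0.46% DMSO as negative control. After 16hr incubation, fluorescence viability then luminescence were read.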

[9] = Redox Reaction Profiling qHTS: Assay Interference Panel against the NCATS CANVASS Library (AID 1347401)
Summary of the method: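 Fluorescence read-out (525 nm excitation, 598 nm emission) at time zero and after 15 min in the dark tracked resorufin formation. Mix: 5 uM resazurin, 200 uM DTT, HEPES pH 7.3 buffer with NaCl.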

Row | Structure (SMILES) | Potency [1] | Potency [2] | Potency [3] | Potency [4] | outcome [5] | Potency [6] | Potency [7] | Potency [8] | Potency [9]
1 | CC[C@@H]1C[C@@]2(CC)OC(=O)[C@@]3(CC)OC(=O)[C@@H]1[C@@H]23 | inactive | inactive | inactive | inactive |  |  |  |  | 
2 | C[C@@]12CCC[C@@](C)(C(=O)O)[C@H]1C[C@@H](O)[C@]13C[C@H]4C[C@H](O[C@@]4(C)C1)[C@@H]23 | inactive | inactive |  | inactive | inactive | inactive | inactive |  | 
3 | C[C@@]12CCC[C@@](C)(C(=O)O)[C@H]1CC[C@]13C[C@H]4C[C@H](O[C@@]4(C)C1)[C@H]32 | inactive | inactive | inactive | inactive |  | inactive |  | inactive | inactive
4 | C/C1=C\CC(=O)/C=C/C=C\c2csc(n2)[C@@H](C)NC(=O)C[C@@](S)([C@@H](C)C(=O)O)CC1 | inactive | 18600 nM (active) | inactive | inactive | inactive |  | inactive | inactive | 
5 | O=C(O)Cc1c[nH]c2ccccc12 | inactive | inactive |  | inactive |  | inactive |  |  | 
6 | O=c1cc(-c2ccc(O)cc2)oc2c([C@@H]3OC(CO)[C@H](O)[C@@H](O)[C@H]3O)c(O)cc(O)c12 (stereo not given in full) | inactive | inactive | inactive | inactive | inactive |  | 1.3 nM (active) |  | inactive
7 | C[C@@H](CCC[C@]1(C)C(=O)C=C[C@]23C[C@H]4C[C@H](O[C@@]4(C)C2)C31)C(=O)N[C@@H](CO)C(=O)O (stereo not given in full) | inactive |  | inactive | inactive |  |  |  |  | inactive
8 | COc1ccc([C@@H]2c3cc(OC)c(OC)cc3C(=O)C(C)C2C)cc1OC (stereo not given in full) | inactive |  |  | inactive |  | inactive |  | inactive | inactive
9 | C=C[C@]1(C)CC[C@@H]([C@H](C)C(=O)/C=C/C(C)C)O1 | inactive | inactive |  | inactive | inactive | inactive |  | inactive | 
10 | CC[C@H](C)C(NC(=O)[C@@H](NC)C(C)C)C(=O)NC1C(=O)N(C)[C@@H](C(C)O)C(=O)N[C@@H](C(C)C)C(=O)N(C)[C@@H](CC(C)C)C(=O)NC(C(C)C)C(=O)N(C)[C@@H](C(C)C)C(=O)N(C)[C@@H](Cc2c[nH]c3cccc(OC)c23)C(=O)N[C@@H](C(C)C)C(=O)N[C@@H]([C@H](O)c2ccccc2)C(=O)N[C@@H](C(C)C)C(=O)O[C@@H]1C (stereo partly drawn) (H-[NMeV][ξIle][ξThr(3R)(O-yl)][NMeThr(3ξ)]V[NMeL][ξV][NMeV][NMeTrp(4-OMe)]V[Phe(3R-OH)]V; ester 3-C) | inactive | inactive | inactive | inactive | inactive | inactive | 3750 nM (active) |  | inactive
11 | C[C@H]1C[C@@H]([C@@H]2CC[C@]34O[C@H](CC[C@@]35C[C@H](C)C(=O)O5)CN24)OC1=O | inactive | inactive | inactive | inactive | inactive | inactive | inactive | inactive | 
12 | C/C=C/c1cc(OC)c2c(c1)[C@@H](C)[C@H](c1ccc(O)c(OC)c1)O2 | inactive |  | inactive | inactive | inactive | inactive | inactive |  | inactive
13 | Oc1ccc(/C=C2/c3cc(O)cc(O)c3C(c3ccc(O)cc3)[C@H]2c2cc(O)cc(O)c2)cc1 (stereo not given in full) | 14900 nM (active) | inactive |  | inactive | inactive | inactive | inactive | inactive | 
14 | CC1=CC2=C[C@H](C)C[C@@]23OC(=C(C)C3=O)CC(C)(C)/C=C/C1=O | 2110 nM (active) | 74.1 nM (active) |  |  | inactive |  | 2360 nM (active) |  | inactive
15 | O=C(O)CC1OC(=O)c2c(O)cccc21 (stereo not given) |  | inactive |  | inactive |  | inactive |  | inactive | inactive
16 | C=C1C[C@@]23C=CC(=O)[C@@](C)(CCC(=O)Nc4c(O)ccc(C(=O)O)c4O)C2C[C@@H]1CC3O (stereo not given in full) |  | inactive | inactive | inactive | inactive | inactive | inactive | inactive | 
17 | O=Cc1ccc2n1C[C@@]1(OC2)O[C@H](CO)[C@@H](O)[C@@H]1O |  | inactive |  | inactive | inactive | inactive | inactive | inactive | inactive
18 | C=C1/C=C\C(CCC)=C\c2csc(n2)C(C)NC(=O)C[C@@]2(CC(=O)O)CCC(=C)[C@H](C1)S2 (stereo not given in full) |  |  | inactive | inactive | inactive | inactive |  | inactive | inactive

Row | Structure (SMILES) | Potency [1] | Potency [2] | Potency [3] | Potency [4] | outcome [5] | Potency [6] | Potency [7] | Potency [8] | Potency [9]
19 | CC(C)=CCC[C@@H](C)[C@@H]1CC[C@@]2(C)C[C@H]3C(C)=CC(=O)[C@@H]3/C(C=O)=C\C[C@H]12 |  | inactive | inactive |  |  |  |  | inactive | 
20 | C=C(C)C(=O)O[C@H]1C[C@H](C)[C@@H](OC(C)=O)CC[C@@]2(C)O[C@@H]2[C@H]2OC(=O)C(COC(C)=O)=C12 | 2360 nM (active) |  | inactive |  |  |  |  |  | 
21 | CO[C@H]1/C=C/CC[C@@H](S[C@@H]2O[C@H](CO)[C@@H](O)[C@H](O)[C@H]2O)CC(=O)O[C@@H](/C(C)=C/[C@H](C)C(=O)CCCC2CC(=O)NC(=O)C2)[C@@H](C)[C@@H]1O |  | inactive | inactive | inactive | inactive |  | inactive | inactive | 
22 | CC(C)=CCC/C(C)=C/Cc1c(O)c(CC=C(C)C)c(O)c2c(=O)c3cc(O)ccc3oc12 |  | 2630 nM (active) |  |  | inactive |  |  | inactive | inactive
23 | C[C@@H](O)[C@H]1OC(=O)C=C2[C@]3(C)[C@H]4[C@H](OC(=O)[C@@]4(C)[C@@H](O)[C@H]4O[C@H]43)[C@H]3O[C@@]231 |  |  |  |  |  | inactive | 594 nM (active) | 524 nM (active) | inactive
24 | CC(=O)[C@@H]1[C@@H](O)C[C@H]2[C@]3(C)CC[C@H]4C(C)(C)CCC[C@]4(CO)[C@H]3C[C@H]3OC(=O)[C@@H]1[C@@]32C | inactive | inactive |  | inactive |  | inactive |  |  | inactive
25 | CC(=O)O[C@@H]1C=C2C(=O)OC[C@]2(O)[C@@]2(C)CCCC(C)(C)[C@H]12 |  | inactive |  | 26100 nM (active) |  |  | 18.8 nM (active) |  | 
26 | OCc1ccc2ocnc2c1 |  | inactive | inactive | inactive | inactive | inactive | inactive | inactive | inactive
27 | CCCCCCCCCC(=O)[C@@H]1C(=O)N[C@@H](CC(C)C)C(=O)N[C@H](C)C(=O)N2CCC[C@H]2C(=O)N[C@@H](C(C)C)C(=O)N[C@H]2CS[C@H]1CNC2=O (cyclo(L[dA]PV[X1])) | inactive |  |  |  |  | inactive | 3.3 nM (active) |  | 
28 | COc1cc(/C=C2/C(=O)N(c3ccc(O)cc3C(=O)O)[C@H](c3ccc(O)c(OC)c3)C2C(=O)Nc2ccc(O)cc2C(=O)O)ccc1O (stereo not given in full) |  | inactive |  | inactive |  | inactive |  | inactive | 
29 | C[C@@H]1O[C@H](c2c(O)cc(O)c3c(=O)cc(-c4ccc(O)cc4)oc23)[C@H](O)[C@H](O)[C@H]1O |  | inactive | inactive | inactive | inactive | inactive |  |  | inactive
30 | CN1CC[C@]2(c3cccc4c3N[C@@H]3N(C)CC[C@]43[C@@]34CCN(C)[C@@H]3Nc3ccccc34)c3ccccc3N[C@H]12 |  | inactive |  | inactive | inactive | inactive | 1490 nM (active) | inactive | inactive
31 | C=C(C)[C@@H]1CC[C@]2(C)CC[C@]3(C)[C@H](CC[C@@H]4[C@@]5(C)CC[C@H](O)C(C)(C)[C@@H]5CC[C@]43C)[C@@H]12 | inactive | inactive | inactive | inactive |  |  | inactive | inactive | inactive
32 | C/C=C/C(=O)[C@@H](C)C1=CC(=O)C2=C(O[C@@]34CC[C@H](O)C(C)(C)[C@@H]3CC[C@H](C)[C@@]4(C)C2)C1=O | 6660 nM (active) | 1860 nM (active) |  |  |  |  |  | inactive | inactive
33 | CCCCCCCCCCCCCCCC(=O)OC/C=C(\C)CCCC(C)CC(C)C(C)C (stereo not given) |  | inactive | inactive | inactive | inactive | inactive | 1.9 nM (active) |  | 
34 | CC1(C)CC[C@]2(C(=O)O)CC[C@]3(C)C(=CC[C@@H]4[C@@]5(C)C[C@@H](O)[C@H](O)C(C)(C)[C@@H]5CC[C@]43C)[C@@H]2C1 |  | inactive |  |  | inactive |  |  | inactive | 
35 | COc1ccc(/C=C2\COc3cc(O)ccc3C2=O)cc1 |  | 8310 nM (active) |  |  | inactive | inactive |  | inactive | inactive
